Results filed as inconclusive are left out. Active and inactive are the calls of the source. Unless noted, the call rests on the fitted dose curve; in most records, active means well fitted cell-killing curve with a large enough effect; inconclusive means small, poorly fitted or top-dose-only effect, or effect the other way; inactive means no such curve, though single readings can be large or run the other way.

Assay [1] can be described thus: Quantitative High-Throughput drug screen in 47 multiple myeloma cell lines against the NCATS MIPE library collection: PE2_PLB cell viability assay (AID 1919869). Further: nearly all actives have a fitted effect of over 35% in size. An outline of the steps: (§1)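 ATP-based CellTiter-Glo luminescence after 48 h drug exposure (37 °C, 5% CO2) of 500 myeloma cells per well. DMSO-only wells set 100% viability, media-only wells 0%; MIPE 4.0 library added by pin tool.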

Assay [2] is described as follows: Quantitative High-Throughput drug screen in 47 multiple myeloma cell lines against the NCATS MIPE library collection: PCM6_Riken cell viability assay (AID 1919870). Further: nearly all actives have a fitted effect of over 30% in size. Put shortly:
as §1

Assay [3] can be described thus: Quantitative High-Throughput drug screen in 47 multiple myeloma cell lines against the NCATS MIPE library collection: RPMI8226_ATCC cell viability assay (AID 1919871). Further: nearly all actives have a fitted effect of over 30% in size. Put shortly: as §1
Assay [4] is described as follows: Quantitative High-Throughput drug screen in 47 multiple myeloma cell lines against the NCATS MIPE library collection: OPM2_DSMZ cell viability assay (AID 1919872). Further: nearly all actives have a fitted effect of over 30% in size. An outline of the steps:
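Viability readout: CellTiter-Glo luminescence following 5 min room-temperature incubation with reagent. Prior exposure: 48 h, 37C, humidified 5% CO2, 500 cells per well.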

Assay [5] in a line: Quantitative High-Throughput drug screen in 47 multiple myeloma cell lines against the NCATS MIPE library collection: KMS11_JCRBsus cell viability assay (AID 1919873). Further: nearly all actives have a fitted effect of over 50% in size. An outline of the steps: as §1
Assay [6] in a line: Quantitative High-Throughput drug screen in 47 multiple myeloma cell lines against the NCATS MIPE library collection: KMS28BM_JCRB cell viability assay (AID 1919874). Further: nearly all actives have a fitted effect of over 35% in size. Put shortly: as §1
Assay [7] is described as follows: qHTS drug screen for cell cycle checkpoint inhibitors in PARPi-resistant BRCA-mutant ovarian cancer cell lines. (AID 1963452; calls by dose curve). The settings on record: PEO1/OlaR viability, CellTiter-Glo luminescence, 96 h; for Z-AUC: stronger effect = lower value. An outline of the steps: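 PEO1, PEO4 and PEO1/OlaR ovarian cancer cells, 600 per well, exposed 96 h at 37C to a dilution series. Viability read by CellTiter-Glo luminescence, normalized to DMSO and empty wells; activity summarized as Z-AUC.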
(In general: In qHTS, concentration-response curves come from the screen itself.)

[8] abbreviates: measured here: PEO1 parental Z-AUC.
Potency means the concentration at half of the fitted maximal effect.

For `CN(c1ncccc1CNc1nc(Nc2ccc3c(c2)CC(=O)N3)ncc1C(F)(F)F)S(C)(=O)=O`, the Potency in assay [1] was 3.32 µM (active); in assay [2], 2.35 µM (active); in assay [3], 8.33 µM (active); in assay [4] it was 7.43 µM (active); in assay [5] it was 2.64 µM (active); in assay [6] it was 6.62 µM (active). Besides, the Z-AUC in assay [7] was -0.236 (inactive); in assay [7] (setting [8]), -0.701; in assay [7] (measured here: PEO4 Z-AUC), -0.665.
As for `CC(NCc1ccc2c(c1)nc(NC(=O)c1ccc(-c3cn[nH]c3)s1)n2CC(C)(C)O)C(C)(C)C` (stereo not given), the Potency in assay [1] is 0.296 µM (active); in assay [2], 0.105 µM (active); in assay [3], 0.743 µM (active); in assay [4], 1.05 µM (active); in assay [5] it was 0.209 µM (active); in assay [6], 0.332 µM (active).
With `NC1(Cc2ccc(Cl)cc2)CCN(c2ncnc3[nH]ccc23)CC1`, the Potency in assay [1] is 7.43 µM (active); in assay [2], 5.9 µM (active); in assay [3] it was 14.8 µM (active); in assay [4], 18.7 µM (active); in assay [5], 10.5 µM (active); in assay [6] it was 4.18 µM (active). For the same molecule, the Z-AUC in assay [7] was -0.805 (inactive); in assay [7] (setting [8]), -1.02; in assay [7] (measured here: PEO4 Z-AUC), -1.03.
`COC(=O)Nc1ccc(-c2nc(N3CCOCC3)c3cnn(C4CCN(Cc5cccnc5)CC4)c3n2)cc1`: the Potency was 0.0469 µM (active) in assay [1]; 0.526 µM (active) in assay [2]; 0.0118 µM (active) in assay [3]; 0.296 µM (active) in assay [4]; 0.0296 µM (active) in assay [5]; 0.418 µM (active) in assay [6]. Further, the Z-AUC is -0.964 (inactive) in assay [7], -0.853 in assay [7] (setting [8]) and -0.944 in assay [7] (measured here: PEO4 Z-AUC).
As to `Cc1ccc(C(=O)Nc2ccc(CN3CCN(C)CC3)c(C(F)(F)F)c2)cc1C#Cc1cnc2cccnn12`, the Potency is 0.935 µM (active) in assay [1]; 1.18 µM (active) in assay [2]; 11.8 µM (active) in assay [3]; 5.26 µM (active) in assay [4]; 1.48 µM (active) in assay [5]; 7.43 µM (active) in assay [6]. Besides, the Z-AUC in assay [7] is -2.19 (inactive); in assay [7] (setting [8]), -1.43; in assay [7] (measured here: PEO4 Z-AUC), -0.606.
`N#CCNC(=O)c1ccc(-c2ccnc(Nc3ccc(N4CCOCC4)cc3)n2)cc1`: the Potency in assay [1] was 2.96 µM (active); in assay [2], 3.32 µM (active); in assay [3], 16.6 µM (active); in assay [4] it was 20.9 µM (active); in assay [5], 7.43 µM (active); in assay [6], 7.43 µM (active). Further, the Z-AUC in assay [7] is -0.322 (inactive); in assay [7] (setting [8]), 0.159; in assay [7] (measured here: PEO4 Z-AUC), 0.613.
`COc1cc(C(=O)N2CCC(N3CCN(C)CC3)CC2)ccc1Nc1ncc2c(n1)N(C)c1ccccc1C(=O)N2C`: the Potency in assay [1] is 5.26 µM (active); in assay [2], 14.8 µM (active); in assay [3], 10.5 µM (active); in assay [4], 10.5 µM (active); in assay [5], 1.66 µM (active); in assay [6] it was 3.32 µM (active). For the same molecule, the Z-AUC in assay [7] was -0.667 (inactive); in assay [7] (setting [8]) it was -0.239; in assay [7] (measured here: PEO4 Z-AUC) it was -1.55.
Regarding `O=C(O)c1ccc2cc(-c3ccc(O)c(C45CC6CC(CC(C6)C4)C5)c3)ccc2c1`, the Potency in assay [1] is 1.48 µM (active); in assay [2], 16.6 µM (active); in assay [3] it was 11.8 µM (active); in assay [4], 23.5 µM (active); in assay [5] it was 1.48 µM (active); in assay [6], 1.32 µM (active). In addition, the Z-AUC is -0.815 (inactive) in assay [7], -1.55 in assay [7] (setting [8]) and -1.16 in assay [7] (measured here: PEO4 Z-AUC).
As for `CNC(=O)c1nn(C)c2c1C(C)(C)Cc1cnc(Nc3ccc(N4CCN(C)CC4)cc3)nc1-2`, the Potency in assay [1] is 2.64 µM (active); in assay [2] it was 2.09 µM (active); in assay [3] it was 1.48 µM (active); in assay [4], 13.2 µM (active); in assay [5], 1.05 µM (active); in assay [6] it was 2.96 µM (active). Also, the Potency in assay [7] was 549 nM (active). Also, the Z-AUC is -1.22 in assay [7] (setting [8]) and -1.37 in assay [7] (measured here: PEO4 Z-AUC).
As to `CN1CCN(c2cc(C(=O)Nc3ccc4c(c3)-c3c(c(C(N)=O)nn3-c3ccc(F)cc3)CC4)c(Cl)cn2)CC1`, the Potency in assay [1] is 1.48 µM (active); in assay [2] it was 2.64 µM (active); in assay [3] it was 23.5 µM (active); in assay [4], 26.4 µM (active); in assay [5], 8.33 µM (active); in assay [6], 8.33 µM (active). Moreover, the Z-AUC in assay [7] was 0.539 (inactive); in assay [7] (setting [8]), 0.439; in assay [7] (measured here: PEO4 Z-AUC), -0.0103.
`COc1ccc2c(OCc3nnc4ccc(-c5ccccc5)nn34)ccnc2c1`: the Potency in assay [1] is 1.87 µM (active). Moreover, the Potency entry in assay [2], in assay [3], in assay [4], in assay [5] and in assay [6] was “inactive” each time. Also, the Z-AUC is -0.0998 (inactive) in assay [7], 0.23 in assay [7] (setting [8]) and 0.516 in assay [7] (measured here: PEO4 Z-AUC).
Regarding `O=C(C=Cc1cccc(S(=O)(=O)Nc2ccccc2)c1)NO`, the Potency in assay [1] was 3.82 µM (active); in assay [2], 2.41 µM (active); in assay [3] it was 3.4 µM (active); in assay [4] it was 3.82 µM (active); in assay [5], 1.21 µM (active); in assay [6] it was 1.36 µM (active).
As for `Cc1[nH]nc2ccc(-c3cncc(OC[C@@H](N)Cc4ccccc4)c3)cc12`, the Potency was 1.18 µM (active) in assay [1]; 0.526 µM (active) in assay [2]; 5.9 µM (active) in assay [3]; 9.35 µM (active) in assay [4]; 1.18 µM (active) in assay [5]; 0.296 µM (active) in assay [6]. In addition, the Z-AUC in assay [7] is -1.08 (inactive); in assay [7] (setting [8]) it was -1.59; in assay [7] (measured here: PEO4 Z-AUC) it was -1.81.
Consider `CC(=O)OCCN1C(=O)c2c(C)nc3ccc(S(=O)(=O)N4CCOCC4)cc3c2C1=O`, for which the Potency entry in assay [1], in assay [2], in assay [3], in assay [4], in assay [5] and in assay [6] was “inactive” each time.
Regarding `COC(=O)c1ccc2c(C(=Nc3ccc(N(C)C(=O)CN4CCN(C)CC4)cc3)c3ccccc3)c(O)[nH]c2c1`, the Potency in assay [1] was 10.5 µM (active); in assay [2], 2.96 µM (active); in assay [3] it was 3.72 µM (active).
Take `CN1CC[C@@H](c2c(O)cc(O)c3c(=O)cc(-c4ccccc4Cl)oc23)[C@@H](O)C1`: the Potency in assay [1] was 0.0662 µM (active); in assay [2], 0.0833 µM (active); in assay [3], 0.235 µM (active); in assay [4] it was 0.118 µM (active); in assay [5] it was 0.0662 µM (active); in assay [6], 0.0935 µM (active).
`O=C(CCCCCCNC(=O)c1cnc(N(c2ccccc2)c2ccccc2)nc1)NO`: the Potency in assay [1] is 9.35 µM (active); in assay [2], 9.35 µM (active); in assay [3], 14.8 µM (active); in assay [4], 10.5 µM (active); in assay [5], 7.43 µM (active); in assay [6], 4.18 µM (active). Further, the values for the Z-AUC in assay [7], in assay [7] (setting [8]) and in assay [7] (measured here: PEO4 Z-AUC) were 0.809 (inactive), 0.473 and 0.434, respectively.

The values are drawn from PubChem BioAssay (NCATS).
